INHIBITION data for 106 compounds are collected here from ChEMBL document CHEMBL4513216, “Probing the Open Global Health Chemical Diversity Library for Multistage-Active Starting Points for Next-Generation Antimalarials” (ACS Infect Dis, 2020).

About 8,600 (12%) of roughly 69,000 compounds showed an effect of 50% or more. For the sample, strong results were picked, then their nearest neighbours and some compounds at random.

The test system of the assay is Plasmodium berghei. As to the kind of experiment: Screen against P. berghei liver stage (PbLuc), transformed with Luciferase, at 10uM. In kind it is functional, HepG2. The note with it: tested at 10 uM.
As to `COCCOc1ccc(NC(=O)C2CC(=O)N(CC3CC3)C2)cn1` (stereo unspecified), the INHIBITION is listed as 4.71%. The same measure for `CN(C)C(=O)N1CCC2(CC1)CN(CC1CC1)CC21CCNC1=O` (stereo unspecified): -63.9%; for `Cc1cc(C(=O)NCC(F)(F)F)c2c(C3CCCN3)noc2n1` (stereo unspecified): 30.8%. In the case of `Cc1cc(C(=O)NCC(F)(F)F)c2c(C3CCNCC3)noc2n1` it was 64%; in that of `Cc1cc(C(=O)NCc2ccc(F)cc2)c2c(C3CCNC3)noc2n1` (stereo unspecified), 41.6%.

`O=C(C1CCN(c2nc3nc[nH]c(=O)c3s2)CC1)N1CCCCC1`: the INHIBITION is 37.4%.

In the case of `NC(=O)NC(CC(=O)NCCc1ccc(F)cc1)c1ccccc1` (stereo unspecified), the INHIBITION is on record as 53.8%.

For the compound `COc1ccc(CCNC(=O)CC(NC(N)=O)c2ccccc2)cc1` (stereo unspecified), the INHIBITION was determined as 29.1%. In the case of `NC(=O)NC(CC(=O)NCCc1cccc(F)c1)c1ccccc1` (stereo unspecified) it was 20.5%.

With `CSCC(=O)N1CCCCC1Cn1cc(C)cn1` (stereo unspecified), the INHIBITION is -5.25%.

In the case of `CC(C)CN1CCC2(CCN(CC3CC3)CC2)C1=O`, the INHIBITION is reported as -7.24%.

As for `Nc1ccnc(N2CCCC(CO)(Cc3cccc(Cl)c3)C2)n1` (stereo unspecified), the INHIBITION turned out to be 44.9%.

Consider `O=C(O)C1(Cc2ccccc2F)CCCN(c2ncnc3[nH]ccc23)C1` (stereo unspecified), for which the INHIBITION stood at 23.5%.

For the compound `Nc1cc(N2CCCC(CO)(Cc3ccccc3F)C2)nc(N)n1` (stereo unspecified), the INHIBITION is given as 75.1%. As for `N#Cc1cccc(N2CCCC(CO)(Cc3ccccc3F)C2)n1` (stereo unspecified), the INHIBITION came out at 23.5%. In the case of `OCC1(Cc2ccccc2F)CCCN(c2ccc3ccccc3n2)C1` (stereo unspecified) it was 89.9%; in that of `Nc1cc(N2CCCC(Cc3ccc(F)cc3F)(C(=O)O)C2)ncn1` (stereo unspecified), 34.4%. For the compound `CCCC1(CO)CCCN(c2ncccc2F)C1` (stereo unspecified), the INHIBITION was -29.9%. The same measure for `COC[C@]1(O)CCN(c2cc(OC)ncn2)CC1(C)C`: -31.7%; for `COc1cc(N2CCCC(CO)(Cc3ccccc3F)C2)ncn1` (stereo unspecified): 84.9%; for `CCc1ncncc1C(=O)N1CCCC(n2nc(C)nc2C)C1` (stereo unspecified): -31.8%. Turning to `CCSc1ccccc1C(=O)N(CCOC)Cc1ccoc1`, the INHIBITION was determined as 25.1%. The same measure for `Cc1cc(Cl)ccc1C(=O)N1C[C@H](C2CC2)[C@@H](N)C1`: 32.2%; for `O=C1NC(c2cnc(C3CCC3)s2)Nc2ncccc21` (stereo unspecified): -44.2%; for `COc1ccccc1C(=O)N1CCN(C(=O)CCn2ccnc2)CC1`: -27.4%.

On to `O=C1NCC(C(=O)Nc2ncc(Cc3ccccc3F)s2)N1` (stereo unspecified), for which the INHIBITION is -17.4%.

On to `Cn1ccc(C(=O)NCc2ccc(CN3CCCCC3)cc2)cc1=O`, for which the INHIBITION is reported as -19.9%. The same measure for `Cc1ccc(CC2CCCN2CC(=O)NCc2ccccn2)cc1` (stereo unspecified): 28.4%; for `COc1cccc(C(=O)N2CCc3nc(C4CCCN4)ncc3C2)c1` (stereo unspecified): 59.3%. In the case of `Cc1oc(C(C)C)cc1C(=O)N1C[C@@H]2CC[C@H]1CN(c1ncccn1)C2` it was -28.7%; in that of `CC(C)c1cc(N(C)Cc2cc(C3CC3)on2)n2nccc2n1`, 32.5%; in that of `COc1cc(CN(C)Cc2ccncc2)c(SC)cc1OC`, 39.3%. In the case of `CCc1cc(NC2CCC(N)CC2)n2nc(C)c(C)c2n1` (stereo unspecified) it was 14.1%; in that of `Cc1cc(C)c(-n2cccn2)c(CN2CCOCC(CN(C)C)C2)c1` (stereo unspecified), 36.5%. As to `CC(C)CS(=O)(=O)N1CCC2(CN(c3cccc(F)c3)C(=O)CN2C)C1` (stereo unspecified), the INHIBITION was found to be 55.5%. The same measure for `O=C(NCC(F)F)c1cc(-c2ccccc2)nc2ncnn12`: 60.2%; for `CS(=O)(=O)N1CCc2ccc(C(=O)N3CCn4ncnc4C3)cc21`: -4.68%. The same measure for `Cc1cccc(CN2C(=O)CCC23CCN(Cc2cccn2C)CC3)n1`: 24.9%; for `CNC(=O)c1ccc(C2CN(C(=O)c3cnn(C)c3)CCO2)nc1` (stereo unspecified): 29.2%; for `CC(=O)c1ccc(N2CCN(C(=O)c3cnn4c3OCCC4)CC2)cc1`: 16%. For the compound `Cc1cc(C)nc(Nc2cccc(C3CCCN(C(C)C)C3)n2)n1` (stereo unspecified), the INHIBITION was -21.4%. In the case of `O=C(CCNC(=O)c1ccoc1)Nc1ccc(F)cc1F` it was 59%; in that of `COc1ccc2ccccc2c1CNCC1CCS(=O)(=O)C1` (stereo unspecified), 46.4%; in that of `Cc1cc(CN2Cc3ccccc3CC2c2nnc(C)o2)no1` (stereo unspecified), 7.67%. The same measure for `COc1ccc(OC)c(CNC2CCCc3nc(N(C)C)ncc32)c1` (stereo unspecified): 37.6%; for `CCNc1ncc(C(=O)NC2CCOCC2)cn1`: 1.94%; for `CNC(=O)c1cc2c(nc1NCC(C)C)CCN(S(C)(=O)=O)CC2`: -26.1%. The same measure for `CCCc1nc(N2CCCC(C)C2)c2c(n1)c(C)nn2CC` (stereo unspecified): 66.5%. `CNC(=O)c1cnc(C=Cc2ccc(O)c(OC)c2)s1`: the INHIBITION was found to be -84.4%. The same measure for `COc1cccc(OCCc2cncc(C(N)=O)c2)c1`: 15.9%; for `CN(Cc1ccncc1)Cc1cnn(-c2ccc(F)cc2)c1`: 51.8%; for `CCC(CN1CCN(C)CC1)NC(=O)C1(c2cccc(F)c2)CC1` (stereo unspecified): 37.5%. The same measure for `O=C(O)C1CCCN(C(=O)CCn2ccc3c(Cl)cccc32)C1` (stereo unspecified): 63.1%. As for `c1cnc(N2CCC(c3n[nH]c4ncccc34)C2)nc1` (stereo unspecified), the INHIBITION was 15.9%. `NC(=O)COc1ccc(CNCc2ccc(F)cc2F)cc1`: the INHIBITION was 6.8%. In the case of `Cc1cnn(C2CCCN(C(=O)c3ccc(NC4CC4)nc3)C2)c1` (stereo unspecified) it was -22.9%; in that of `CCn1cc(C(=O)NCc2csc(C3CC3)n2)c(C)n1`, 67%; in that of `CCN1CCC2(COCc3cnc(-c4cccnc4)nc32)C1` (stereo unspecified), 28.4%. In the case of `O=C(CSc1ccncc1)NC1CC(=O)N(CCc2ccccc2)C1` (stereo unspecified) it was -15.9%.

As for `COc1ccccc1CNC(=O)CS(=O)(=O)Cc1ccccc1`, the INHIBITION amounted to 29.8%. As to `c1ccc(NCc2cn3c(n2)CNCC3)nc1`, the INHIBITION is 42.6%.

Take `Cc1ccc(NC2CCN(C(=O)CCn3nc(C)cc3C)CC2)nn1`: the INHIBITION stood at 15.4%. As to `CC(=O)NC1CCCc2c1[nH]c1ccc(F)cc21` (stereo unspecified), the INHIBITION is on record as 62.4%.

With `Cc1nc(C(C)C)sc1C(=O)N1CCN(C2CN3CCC2CC3)CC1` (stereo unspecified), the INHIBITION is -6.91%. The same measure for `COCCN1CCN(c2ccc3ccc(C(=O)NC4CC4)cn23)CC1`: 18.6%; for `O=C(NCc1ccc(-n2cncn2)nc1)c1cc(Cl)c2c(c1)OCCO2`: 9.54%. As to `Cc1cc(C)c(CNC(=O)C(C)Oc2ccccc2C#N)c(=O)[nH]1` (stereo unspecified), the INHIBITION is given as 37.9%. As to `CCNC(=O)CNC(=O)Nc1cccc(Cl)c1SC(F)F`, the INHIBITION was 64.3%. The same measure for `Cc1cncc(C2CCCN(C(=O)c3cnco3)C2)n1` (stereo unspecified): 39.7%.

With `O=C(Cc1cccs1)NCC1(O)CCc2ccccc2C1` (stereo unspecified), the INHIBITION is 37.4%.

In the case of `O=C(NC1CC2(CCN(CCO)CC2)c2ccccc21)c1ccsc1` (stereo unspecified), the INHIBITION came out at 27.5%. For the compound `COc1cc(OC)cc(C(=O)N(C)Cc2nnc3ccccn23)c1`, the INHIBITION is listed as -6.14%. In the case of `C[C@@H]1CN(Cc2cc3ccccc3n2C)CC[C@@]1(O)C1CC1` it was 8.7%; in that of `COC(=O)C(C)(C)NC(=O)c1cc(COc2ccccc2OC)[nH]n1`, -3%. The same measure for `COc1cc(-n2cccc2)c(Cl)cc1C(N)=O`: -90.8%. The same measure for `Cc1noc(CN(Cc2cccs2)C2CCS(=O)(=O)C2)n1` (stereo unspecified): 49.8%; for `COc1ccc(COCC(O)CNC(=O)c2cc(C)no2)cc1` (stereo unspecified): 5.03%; for `CO[C@H]1CC[C@H]2[C@H]1OCCN2Cc1ccc(F)cc1`: -40.9%.

For `CNCc1n[nH]c(=O)n1-c1cccc(Cl)c1Cl`, the INHIBITION is listed as 25.1%. As for `CC(C)CCCNC(=O)Nc1ccc(Cl)c(C(N)=O)c1`, the INHIBITION is -57.4%. The same measure for `Cc1csc2ncnc(N3CCCC(Cn4cc(C(C)(C)O)nn4)C3)c12` (stereo unspecified): 48.5%; for `COc1ccccc1CCN(C)C(C)c1nc(-c2cccnc2)no1` (stereo unspecified): 68.1%; for `Cc1ccc(-c2noc(CN3CCC(N4CCNC4=O)CC3)n2)cc1`: 86.8%. With `Cc1nc2c(c(C)c1CC(=O)NCc1ccccc1F)c(=O)[nH]n2C`, the INHIBITION is given as 39.2%. With `COc1ccc(NC(=O)c2cnc(N(C)C3CCCCC3)nc2N)cc1`, the INHIBITION is given as 35.7%. Turning to `N#Cc1ccc(CNc2ncc(C#N)cc2Cl)cc1`, the INHIBITION worked out at 20.1%. In the case of `CC(C)(C)OC(=O)N1CCCc2ccc(NCc3cc[nH]c3)cc21` it was 92.1%. The same measure for `O=C(c1ccc2[nH]nnc2c1)N1C[C@H](O)[C@]2(CCCO2)C1`: 4.41%; for `CC(C)c1n[nH]c(C2CN(C(=O)c3cc(C4CC4)[nH]n3)CCO2)n1` (stereo unspecified): -20.2%; for `O=C(Nc1cc(Cl)ccn1)c1nc(N2CCCC2)ncc1Cl`: -35%. In the case of `CCOCCCNC(=O)c1nnn(Cc2ccccc2)c1OC` it was 13.5%; in that of `CCc1c(C)nc2cc(C3CCN(Cc4cccc(F)c4)C3)nn2c1O` (stereo unspecified), 77.3%. As for `CCn1c(C)nnc1SCCNc1nc(C)nc2c1cnn2C`, the INHIBITION was 26.7%. The same measure for `CCc1ccc(CNc2cc(N3CCCC3CO)ncn2)s1` (stereo unspecified): 49.1%. As to `c1cncc(N2CC[C@@H]3CN(CC4CC4)C[C@@H]3C2)c1`, the INHIBITION was found to be 57.4%. As for `CC(NC(=O)N1CCNC(=O)CC1)c1c(F)cccc1Cl` (stereo unspecified), the INHIBITION was -36.75%. `CC(C)c1ncncc1C(=O)NCCN1CCCCC1C` (stereo unspecified): the INHIBITION was 36.9%. In the case of `COC(=O)c1cccc(C(=O)N2CCN(c3ccc(Cl)cc3)CC2)n1` it was -18.3%.

Regarding `O=C(CSc1ncccn1)N1C[C@@H]2CC[C@H]1CN(Cc1ccncc1)C2`, the INHIBITION was 21.6%. In the case of `C1CC(c2nnc(CN3CCCC3c3noc(C4CC4)n3)o2)C1` (stereo unspecified), the INHIBITION is recorded as -7.13%.

On to `O=C1CC(c2cccnc2)C2(CCN(C(=O)c3ccncc3)CC2)N1` (stereo unspecified), for which the INHIBITION was found to be 33.5%. In the case of `COCCNC(=O)Cn1c(C)cc2nc(SC)n(CC(C)C)c(=O)c21` it was 89.9%; in that of `CCCc1noc(C2CC(=O)N(C(C)(C)C)C2)n1` (stereo unspecified), 31.9%. `COCCN1CC(C(=O)N(C)Cc2csc(C)n2)CC1=O` (stereo unspecified): the INHIBITION stood at 57.8%. In the case of `Cn1c(C2CC2)nc2cc(NC(=O)C3CCOC3)ccc21` (stereo unspecified) it was -5.69%; in that of `Cc1nc(C)n(CC2CCCN2c2ncnc3sc(C)c(C)c23)n1` (stereo unspecified), -11.6%.
